# Source: PubChem BioAssay (EPA / NIEHS)
# Records with an inconclusive call do not appear. Some structures have more than one record in an assay (separate samples or runs), and their calls can disagree. Calls of active or inactive are those of the source. How the source made its calls, unless noted: active means hit-call score of the fitted dose curve at least 0.9, where 1 is the maximum; inconclusive means response in the unintended direction; inactive means score below 0.9.
# How the values were obtained:
# [1] = ArunA_CellTiter_hNC: Viability Assessment in the ArunA Biomedical's Oris Neural Crest (hNC) Cell Migration Assay (AID 2283752)
# Summary of the method: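 After a 72 h chemical exposure, viability of hNC cells is read with CellTiter Aqueous One and fitted as signal loss relative to DMSO. Cells were seeded at 60,000/well on Matrigel and cultured 16 h at 37 C beforehand.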
# [2] = ArunA_CellTiter_hNP: Viability Assessment in the ArunA Biomedical's Oris Neural Crest (hNC) Cell Migration Assay (AID 2283753)
# Description: ArunA_CellTiter_hNP is a cell-based, single-readout assay that uses human H9-derived neuroprogenitor stem cells (hNP1).Measurements were taken 72 hours after chemical dosing in a 96-well plate.ArunA_CellTiter_hNP is an assay component measured from the ArunA_CellTiter_hNP assay. It is designed to make measurements of viability, a form of viability reporter, as detected with fluorescence intensity signals by HCS Fluorescent Imaging technology. Data from the assay component ArunA_CellTiter_hNP was analyzed at the endpoint, ArunA_CellTiter_hNP, in the positive analysis fitting direction relative to DMSO as the negative control and baseline of activity. Using a type of viability reporter, loss-of-signal activity can be used to understand the viability. To generalize the intended target to other relatable targets, this assay endpoint is annotated to the cell cycle intended target family, where the subfamily is cytotoxicity.
# To assess the hNP and hNC migration and cell titer endpoints, 60,000 cells per well were plated onto Matrigel in basal growth medium with LIF and bFGF in a 96-well plate format. Plates were incubated for 16 h at 37C followed by a 72 h exposure to chemical in the test medium. For the migration endpoints, cells were seeded and incubated in presence of 'seeding stoppers' to prevent cell migration and growth into the detection zone. At the beginning of chemical exposure, stoppers were removed, and growth medium was replaced with test medium. In the case of the stopper control wells, stoppers remained in place following replacement of growth medium with test medium. Following 72 -h exposure to the test medium, cells were stained at 37C for 30-60 min with calcein-AM. Cell viability in the detection zone was quantitated using a Flexstation3 microplate reader (ex494 nm/em 517 nm). Corresponding cell titer endpoints were assessed for the hNP and hNC cells using the Promega CellTiter Aqueous One Solution Cell Proliferation Assay (Cat no. G3581; CellTiter 96). Finally, to gain insight into the mechanisms by which cells migrate into the detection zone, Ki-67 expression was quantified for 10 additional chemicals in the hNP and hNC systems. Additionally, cytochalasin D was used as a positive control to inhibit cell migration. Supplementing the AB2 Basal Medium: 1. Decontaminate the external surfaces of all supplement vials and the medium bottle with ethanol or isopropanol. 2. Aseptically open each supplement vial and add the amount indicated below to the basal medium with a pipette. To make 100 ml of complete medium: AB2 Neural Medium 96 mL, ANS Supplement 2 mL, bFGF (50 ug/mL) 40 uL, LIF (10 ug/mL) 100 uL, L-Glutamine (200 mM) 1 mL, Penicillin (5,000 U/mL)/ Streptomycin (5,000 ug/mL) 1 mL. 3. Supplemented medium should be stored at 2-8C, protected from light. […]
# [3] = CCTE_Padilla_ZF_144hpf_TERATOSCORE: (Legacy) CCTE's 144 Hour Post-fertilization zebrafish Assay Teratoscore, Padilla Lab (AID 2283679; active means hit-call score of the fitted dose curve at least 0.9, where 1 is the maximum; inactive means score below 0.9;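 on AC50: zebrafish embryos with chorions exposed by immersion from 6-8 hpf to 5 dpf with daily renewal; teratogenicity score from eye scoring of death hatching and malformations at 144 hpf; higher score means more developmental defects relative to DMSO baseline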)
# Summary of the method: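 Larvae scored by eye at 144 hpf for death, hatching and malformations after a day in clean Hanks'. Before that, daily-renewed exposure at 80 uM (0.4% DMSO, 26C) from roughly 6-8 hpf through 5 dpf, 4 embryos per chemical.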
# [4] = Tanguay_ZF_120hpf_ActivityScore_legacy: (Legacy) Oregon State University Tanguay Lab 120 Hour Post-fertilization zebrafish Assay Score for Activity (AID 2283742);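 on AC50: dechorionated Tropical 5D wild-type zebrafish embryos held singly per well; static exposure from 6 hpf until 120 hpf at 28 °C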
# Summary of the method: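 In this whole-embryo screen, dechorionated zebrafish were exposed from 6 hpf until 120 hpf at 28C under a 0.64% DMSO vehicle. Developmental malformations and death were recorded by brightfield microscopy as binary endpoints.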
# [5] = STM_H9_OrnithineISnorm_perc: Stemina devTOX quickPredict H9 human embryonic stem cell (hESC)-based Assay for Ornithine (ORN) Metabolite Biomarker, Normalized (AID 2283712; active means hit-call score of the fitted dose curve at least 0.9, where 1 is the maximum; inactive means score below 0.9;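 further: ornithine released into spent medium during last day measured by mass spectrometry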)
# Summary of the method: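 Ornithine in spent medium from the last 24 h of a 72 h exposure, deproteinised and quantified by UPLC-HRMS against an isotope-labelled internal standard, expressed relative to 0.1% DMSO. Pluripotent H9 cells; compound refreshed every 24 h.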
# [6] = STM_H9_CystineISnorm_perc: Stemina devTOX quickPredict H9 human embryonic stem cell (hESC)-based Assay for Cystine (CYSS) Metabolite Biomarker, Normalized (AID 2283713; active means hit-call score of the fitted dose curve at least 0.9, where 1 is the maximum; inactive means score below 0.9)
# Summary of the method: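 Cystine in spent media from the last 24 h of a 72 h H9 hESC exposure (daily re-dosing), measured by UPLC-HRMS. Values normalized to isotopic internal standard, then to 0.1% DMSO; viability via CellTiter-Fluor.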
# [7] = STM_H9_OrnCyssISnorm_ratio: Stemina devTOX quickPredict H9 human embryonic stem cell (hESC)-based Assay for Ornithine (ORN):Cystine (CYSS) Ratio (AID 2283714)
# Summary of the method: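 H9 hESC, 72h, q24h re-dose; last-day media → acetonitrile deproteinization → UPLC-HRMS. ORN:CYSS ratio from isotope-normalized EIC areas, vs 0.1% DMSO; MTX references on each plate.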
# [8] = CEETOX_H295R_MTT_cell_viability: Viability Assessment in the CeeTox HT-H295R MTT Assay (AID 2283718; active means hit-call score of the fitted dose curve at least 0.9, where 1 is the maximum; inactive means score below 0.9;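 on AC50: curve fitted both ways so AC50 may mark viability loss or gain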)
# Summary of the method: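 H295R cells prestimulated 48 h with 10 uM forskolin, then exposed 48 h to test chemical (0.1% DMSO final). Viability by MTT (0.5 mg/ml, 4 h, 37 C), absorbance 570/650 nm; percent change versus DMSO, bidirectional fit.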
structure (smiles),measurement,setting,value
Cc1ccc(-c2cc(C(F)(F)F)nn2-c2ccc(S(N)(=O)=O)cc2)cc1,AC50,[1],70.4 µM (active)
same,AC50,[2],76.5 µM (active)
Cc1cc(SC2=C(O)C[C@@](CCc3ccc(N)cc3)(C(C)C)OC2=O)c(C(C)(C)C)cc1CO,AC50,[3],16.4 µM (active)
same,outcome,[4],inactive
CCCCC(CC)COP(=O)(OCC(CC)CCCC)OCC(CC)CCCC (stereo not given),outcome,[5],inactive
same,outcome,[6],inactive
same,outcome,[7],inactive
same,outcome,[4],inactive
same,outcome,[2],inactive
CC(C)COC(=O)CCCCC(=O)OCC(C)C,AC50,[3],32.4 µM (active)
same,outcome,[4],inactive
C=CCCCCCCCCCCCC,outcome,[3],inactive
same,outcome,[4],inactive
NC=O,outcome,[3],inactive
same,outcome,[4],inactive
Nc1nc(Cl)nc2c1ncn2[C@H]1C[C@H](O)[C@@H](CO)O1,AC50,[5],0.35 µM (active)
same,AC50,[6],0.348 µM (active)
same,AC50,[7],0.621 µM (active)
same,AC50,[8],0.109 µM (active)
same,outcome,[4],inactive
same,AC50,[1],0.354 µM (active)
same,outcome,[1],inactive
same,AC50,[2],0.345 µM (active)
O=C1NC(=O)C(c2ccccc2)(c2ccccc2)N1,outcome,[5],inactive
same,outcome,[6],inactive
same,outcome,[7],inactive
same,outcome,[4],inactive
C#CC(O)C(CC)CCCC (stereo not given),AC50,[3],21.2 µM (active)
same,outcome,[4],inactive
O=C1O[C@H]([C@H](O)CO)C(O)=C1O,outcome,[3],inactive
same,outcome,[4],inactive
NC(=Nc1ccccc1)Nc1ccccc1,outcome,[5],inactive
same,outcome,[6],inactive
same,outcome,[8],inactive
same,AC50,[4],0.00546 µM (active)
CC(=O)O,outcome,[3],inactive
same,outcome,[4],inactive
O=C1CCCCC1,outcome,[3],inactive
same,outcome,[4],inactive
NCCOCCOCCN,outcome,[3],inactive
same,outcome,[4],inactive
O=C1OC(c2ccc(O)cc2)(c2ccc(O)cc2)c2ccccc21,outcome,[5],inactive
same,outcome,[6],inactive
same,outcome,[7],inactive
same,outcome,[8],inactive
same,outcome,[4],inactive
O=[Si]=O,outcome,[3],inactive
same,outcome,[4],inactive
COC(=O)CCCC(=O)OC,AC50,[3],62.7 µM (active)
same,outcome,[4],inactive
O=C(NS(=O)(=O)/C=C/c1cccs1)c1ccc(F)cc1Br,outcome,[3],inactive
same,outcome,[4],inactive
O=NO,outcome,[5],inactive
same,outcome,[6],inactive
same,outcome,[4],inactive
Cc1cn([C@H]2C=C[C@@H](CO)O2)c(=O)[nH]c1=O,outcome,[5],inactive
same,outcome,[6],inactive
same,outcome,[7],inactive
same,outcome,[4],inactive
COc1ccc(OC(F)(F)F)cc1CN[C@H]1CCCN[C@H]1c1ccccc1,AC50,[3],56.5 µM (active)
same,AC50,[4],17.9 µM (active)
CC(=O)S[C@H](C(=O)N[C@H]1Cc2ccccc2[C@H]2CCC[C@@H](C(=O)O)N2C1=O)C(C)C,outcome,[5],inactive
same,outcome,[6],inactive
same,outcome,[4],inactive
CCCCCCCCCCCCCCCCO,outcome,[5],inactive
same,outcome,[6],inactive
same,outcome,[4],inactive
CCCCCCCCCCCCCCOS(=O)(=O)O,AC50,[3],15.3 µM (active)
same,AC50,[4],32.8 µM (active)
CCCCCCC(C=O)=Cc1ccccc1,AC50,[3],13.9 µM (active)
same,outcome,[4],inactive
Nc1nc(=S)c2[nH]cnc2[nH]1,AC50,[5],3.06 µM (active)
same,AC50,[6],2.13 µM (active)
same,AC50,[7],2.97 µM (active)
same,AC50,[8],2.52 µM (active)
same,outcome,[4],inactive
CCCCOC(=O)CCCCC(=O)OCCCC,AC50,[3],15.9 µM (active)
same,outcome,[4],inactive
CS(=O)(=O)c1ccc([C@@H](C[C@H]2CCC(=O)C2)C(=O)Nc2cnccn2)cc1Cl,outcome,[3],inactive
same,outcome,[4],inactive
CC(C)c1cccc(C(C)C)c1NC(=O)NS(=O)(=O)c1cc(C(C)(C)O)co1,outcome,[3],inactive
same,outcome,[4],inactive
CC(N)=O,outcome,[3],inactive
same,outcome,[4],inactive
O=C(N[C@@H](c1ccccc1)[C@@H]1CCCCN1)c1cccc(C(F)(F)F)c1Cl,AC50,[3],20.3 µM (active)
same,AC50,[4],53.2 µM (active)
CCOCCOCCO,outcome,[4],inactive
O=C(O)c1[nH]n(-c2ccc(S(=O)(=O)O)cc2)c(=O)c1N=Nc1ccc(S(=O)(=O)O)cc1,outcome,[4],inactive
COC(=O)CCC(=O)OC,outcome,[4],inactive
COc1ccc(C(=O)Nc2nc3ccccc3c(NCc3ccccc3)c2C#N)cc1,AC50,[8],0.909 µM (active)
same,outcome,[4],inactive
OCC(CO)n1cnc(-c2ccc(F)cc2)c1-c1ccnc(Oc2ccccc2)n1,outcome,[4],inactive
CO[C@@H]1COCC[C@@H]1N[C@@H]1CC[C@@](C(=O)N2CCc3ncc(C(F)(F)F)cc3C2)(C(C)C)C1,outcome,[4],inactive
C/C=C/c1ccc(OC)cc1,outcome,[4],inactive
CC(C)(C)c1ccccc1,AC50,[4],24.6 µM (active)
CC(C)c1cccc(C(C)C)c1,outcome,[4],inactive
CN(C)C(=O)NC1(c2ccccc2)CCN(CC[C@@]2(c3ccc(F)c(F)c3)CN(C(=O)c3ccccc3)CCO2)CC1,outcome,[4],inactive
O=C1c2c(O)cccc2Cc2cccc(O)c21,outcome,[8],inactive
same,outcome,[4],inactive
O=C(O)CC(O)(CC(=O)O)C(=O)O,outcome,[4],inactive
c1ccc2occc2c1,outcome,[4],inactive
Cn1cnc2c1c(=O)[nH]c(=O)n2C,outcome,[4],inactive
CC1=C(C)S(=O)(=O)CCS1(=O)=O,outcome,[8],inactive
same,outcome,[4],inactive
CSc1ccc(Oc2ccc(S(N)(=O)=O)cc2CN(C)C)cc1C,AC50,[4],22.8 µM (active)
